Screens deposited in PubChem by several laboratories.
Hits are enriched below; roughly 1.6% of the tested compounds scored in any of these assays.
NSD2 HMT inh: NSD2 histone methyltransferase inhibitors, primary screen, biochemical, AlphaScreen, single concentration, set 2 | Histone-lysine N-methyltransferase NSD2 (Homo sapiens), O96028 | NSD2 peptide methylation, 120 min | inhibition, % at 12.5 µM | 310,000 compounds, 0.54% hits | AID 743445, 2014; in the data active = inhibition above about 50%
GC-A act: GC-A stimulated cGMP production enhancers – HEK293 GC-A cells, cGMP TR-FRET, EC30 ANP, primary screen; Atrial natriuretic peptide receptor 1 (Homo sapiens), P16066; 0% at EC30 ANP, 100% saturating ANP; activation, % at 10 µM; 370,000 compounds, 0.14% hits; in the data active = activation above about 40%
Rce1 inh: yeast Rce1p protease inhibitors, primary screen, biochemical, fluorescence, cell-free homogeneous; CAAX prenyl protease 2 (Saccharomyces cerevisiae (strain ATCC 204508 / S288c)), Q03530; calls only; yeast membranes, quenched prenylated peptide cleavage fluorescence; AID 2563, 2010; 290,000 compounds, 0.27% hits;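 active = fall in fluorescence gain of 50% or more versus controls, with final raw signal at or below 3038400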;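 note: plate controls were neutral control wells for no effect and wells lacking membranes for full effect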
Target sequence (Q03530 whole entry, looked up): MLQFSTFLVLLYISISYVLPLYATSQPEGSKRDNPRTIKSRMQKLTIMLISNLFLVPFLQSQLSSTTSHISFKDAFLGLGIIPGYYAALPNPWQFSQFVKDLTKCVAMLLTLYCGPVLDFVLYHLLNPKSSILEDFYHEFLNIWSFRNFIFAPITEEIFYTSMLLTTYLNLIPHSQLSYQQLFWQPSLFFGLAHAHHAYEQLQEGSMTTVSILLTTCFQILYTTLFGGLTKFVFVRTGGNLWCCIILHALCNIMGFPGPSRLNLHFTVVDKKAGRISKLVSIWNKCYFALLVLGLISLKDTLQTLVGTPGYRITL
V-ATPase pH: regulators of yeast V-ATPase proton pumping, primary screen, pHLuorin cytosolic pH fluorescence; S. cerevisiae; response, % at 10 µM; 350,000 compounds, 0.37% hits; in the data active = response mostly above about 7.3%, no sharp cut-off; inactive = mostly below about 5.4%; note: actives read high
NPR2 activator: human GC-B receptor activators, primary screen, HEK293 GC-B cells, cGMP TR-FRET, EC30 CNP; AID 1920062, 2024; 0% at EC30 CNP, 100% saturating CNP; 370,000 compounds, 0.11% hits; activation, % at 10 µM;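 active = activation at 10 µM reaching about 35% in either raw or pattern-adjusted values, limit read from the data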
Efflux pump inh: inhibitors of Candida efflux pumps in yeast, primary screen, S. cerevisiae, Nile Red, multiplex. inhibition, % at 10 µM. AID 485275, 2010. 330,000 compounds, 0.44% hits. S. cerevisiae Candida pump triplex;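 active = plate passing quality check with inhibition over a set limit, or well fluorescence over plate mean plus 4 SD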;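 note: Nile Red retained in pooled yeast measured as flow cytometry median fluorescence; 0% = buffer negative control and 100% = Enniatin B positive control; higher means more Nile Red kept so more efflux inhibition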
VATPase regulator: yeast V-ATPase proton pumping modulators, confirmation, S. cerevisiae, pH-sensitive GFP, second cherry-pick; 980 compounds, 2% hits; S. cerevisiae pHLuorin cytosolic pH, V-ATPase proton transport; shares compounds with V-ATPase pH; response, % at 10 µM; in the data active = response above about 24%;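 note: plate controls were vehicle wells for no effect and positive control wells for full effect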
* hit, by the source's call; i = inactive; / = no result shown.

SMILES | NSD2 HMT inh | GC-A act | Rce1 inh | V-ATPase pH | NPR2 activator | Efflux pump inh | VATPase regulator
N#Cc1c(-c2ccccc2)c(-c2ccccc2)n(Cc2ccco2)c1NC(=O)c1cccs1 | -2.0 | -6.8 | i | 9.7* | -4.1 | -0.1 | -5.5
COc1ccc(CNS(=O)(=O)c2ccc3c(c2)CCN3C(=O)C2CCC2)cc1 | / | -1.0 | i | 0.5 | -0.9 | -0.1 | /
CCCCOC(=O)c1ccc(NC(=O)C(=O)NCc2ccncc2)cc1 | -1.7 | -0.6 | i | -0.3 | 0.9 | -0.3 | /
CCOc1cc(CNc2ccc(OC)cc2)cc(Br)c1OCC(=O)NC(C)(C)C | -4.7 | -1.2 | i | -0.7 | -5.1 | 0.0 | /
O=C1C=CC(=Nc2ccc3c(c2)Cc2cc(F)ccc2-3)O1 | 1.8 | 33.1 | / | 11.7 | 35.3* | / | 99.6*
Cc1ccc(NC(=O)c2ncn(CCCN3CCN(c4ccccn4)CC3)n2)cc1C | / | 1.0 | / | 12.7* | -1.6 | / | 1.5
Cn1c2ccccc2c2nnc(SCC(=O)Nc3cccc(C(=O)O)c3)nc21 | 1.7 | 1.6 | i | 6.0 | 6.6 | -0.1 | /
CCc1nnc(NC(=O)c2ccc(COc3ccc(C)cc3)o2)s1 | -6.2 | -2.8 | i | -2.9 | 1.5 | 0.1 | /
COc1ccc(-c2cc(-c3nnc4sc(Cc5cccs5)nn34)[nH]n2)cc1 | 7.0 | 13.3 | / | / | -7.8 | / | /
O=C(CCC(=O)c1ccc(F)cc1)NCC1(N2CCCCC2)CCCCC1 | -0.6 | 5.0 | / | -1.1 | 1.4 | 0.2 | -1.6
Cc1sc(-c2ccccn2)nc1OC(=O)c1ccc(F)cc1F | 0.6 | -1.9 | i | 10.9* | 12.1 | 0.0 | 0.8
CCOC(=O)C1(C(=O)OCC)NC(=O)CC1CC (stereo not given) | 0.8 | 1.2 | / | 12.0* | 0.7 | / | -0.5
CCc1nn(CC(=O)N2CCCCCC2)c(=O)c2cc3ccccc3n12 | -1.2 | 4.0 | i | 13.1* | 3.3 | 0.1 | 0.7
COc1ccc(C(=O)CCC(=O)NC2=NCCS2)cc1 | 13.6 | -0.5 | i | 1.8 | 0.3 | 0.0 | -3.5
COc1cc2c(cc1OC)CN(CCC(C)c1ccc(Cl)cc1)CC2 (stereo not given) | 5.7 | -17.5 | i | 13.5* | -21.9 | 0.1 | 1.7
CN(C(=O)COC(=O)/C=C/c1cn(-c2ccccc2)nc1-c1ccc2c(c1)OCCO2)C1CCS(=O)(=O)C1 (stereo not given) | 0.1 | -8.8 | i | -0.6 | 1.5 | 0.5 | /
O=C(Cc1ccc([N+](=O)[O-])cc1)Nc1cccc(C(F)(F)F)c1 | 0.6 | -1.0 | i | 11.8* | -4.7 | 0.4 | -2.0
Cn1c2ccc(F)cc2c2nnc(SCC(=O)Nc3cccc(O)c3)nc21 | -0.1 | 13.3 | i | 10.8* | 12.4 | 0.0 | -0.6
Cc1oc(C(C)(C)C)cc1C(=O)Nc1cccc(/C=C\C(=O)O)c1 | 2.6 | -0.4 | i | 13.8* | -9.3 | 0.0 | -3.9
Cc1ccc(O)c(NC(=O)Cc2cccc3ccccc23)c1 | -0.8 | / | / | / | / | / | /
O=C(c1cc(COc2cccc(C(F)(F)F)c2)on1)N1CCC(c2ccccc2)CC1 | -1.0 | -3.4 | i | 0.3 | 0.0 | -0.3 | /
CC(C)(C)OC(=O)N[C@@H](Cc1ccccc1)C(=O)N[C@@H](CO)[C@H](O)[C@@H]1C[C@@H]1C(=O)NC1CC1 | / | -1.1 | i | 11.2* | -2.1 | -0.2 | -1.2
COc1ccc(CCNC(=O)c2cc(-c3ccccc3OC)on2)cc1OC | -3.2 | -1.9 | i | 2.3 | 2.1 | -0.2 | /
Clc1ccc(CSC2=NCCCN2)cc1Cl | 12.8 | -0.5 | i | 1.6 | 1.3 | 0.2 | -0.5
CC(C)[C@H](N)C(=O)N[C@@H](Cc1ccccc1)C(=O)N1CCC2CCN(S(=O)(=O)c3ccccc3)CC21 (stereo not given in full) | / | 1.4 | / | / | -1.5 | / | /
